Screening data (PubChem BioAssay)
Compounds with a hit are over-represented: about 2.2% of the library has one in this group of screens.
KLF5 inh – suppresses KLF5 promoter-driven expression; 290,000 compounds, 0.23% hits; DLD-1 KLF5 promoter-luciferase reporter, luminescence; inhibition, % at 5 µM; AID 1700;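 active = inhibition above a per-plate limit of that plate's mean compound inhibition plus 3 SD, cut at about 60% in these data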;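 note: higher means less KLF5 promoter-driven luciferase light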
Ba/F3 V617F tox – lowers viability of Ba/F3 cells expressing EpoR and JAK2V617F. inhibition, % at 5.6 µM. 220,000 compounds, 1.1% hits. AID 1446. ATP luminescence;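 active = inhibition above the campaign mean plus 3 SD over all tested compounds, cut at about 24% in these data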;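 note: cytokine-independent growth of Ba/F3 cells driven by EpoR plus mutant JAK2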
IEC-6 tox – counter-screen for KLF5 inhibitors: cytotoxicity in IEC-6 cells; 290,000 compounds, 0.78% hits; inhibition, % at 5 µM; IEC-6 cytotoxicity, luminescence viability; in the data active = inhibition above about 22%
aSyn UTR inh – 5' untranslated region of α-synuclein, MLPCN primary screen; alpha-synuclein 5'UTR reporter, inhibitor activity; inhibition, % (tested at 7.5 µM); 300,000 compounds, 0.82% hits; AID 1813; in the data active = inhibition above about 60%;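 note: H4 neuroglioblastoma cells stably carrying SNCA 5'UTR luciferase fusion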
BaF3 tox – counter-screen for JAK2V617F inhibitors: parental Ba/F3 viability inhibitors; CellTiter-Glo ATP luminescence; inhibition, % at 5.6 µM; 220,000 compounds, 1.1% hits; AID 1486;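 active = inhibition above a per-campaign cutoff, the mean inhibition of all tested compounds plus 3 SD, cut at about 27% in these data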
APP 5UTR inh – APP translation inhibition; 190,000 compounds, 0.82% hits; inhibition, % at 2 µM; SH-SY5Y APP 5'UTR-luciferase reporter, luminescence;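 active = inhibition above a set limit, derived from the sample mean plus 3 SD, cut at about 45% in these data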
Numbers stand for hits; – = inactive; · = no result shown.

SMILES	KLF5 inh	Ba/F3 V617F tox	IEC-6 tox	aSyn UTR inh	BaF3 tox	APP 5UTR inh
CCN(C(=O)CC(C)C)c1nnc(Cn2nnc3ccccc32)s1	–	–	–	–	–	–
Cc1cc2sc3ccc(C#CC4(O)CCCCC4)cc3c(=O)c2cc1C	·	·	·	102.2	·	·
CCCNc1nc2c(c(=O)n(C)c(=O)n2C)n1Cc1ccc(F)cc1	–	–	–	–	36	–
CCOC(=O)CS(=O)(=O)c1nc(-c2ccccc2)cc(C(F)(F)F)n1	–	79	28	–	–	57
Cc1cc(C)c(S(=O)(=O)NCc2ccncc2)c(C)c1	–	24	–	–	34	–
Cn1c2ccccc2c(=O)c2cc(C#CC3(O)CCCCC3)ccc21	–	·	–	76.9	·	·
COc1ccc(C)cc1S(=O)(=O)N(CC(=O)NC1CCCC1)c1ccc(F)cc1	–	·	–	–	·	·
Nc1ccc(-c2ncc(-c3ccccc3)o2)cc1	–	·	–	86.4	·	·
O=C(N/N=C/c1ccc(OC(=O)c2ccc(Br)cc2)cc1)c1ccncc1	–	·	–	–	·	·
Cc1ccc(S(=O)(=O)/N=C(/Nc2ccc(F)cc2F)c2ccccc2)cc1	–	·	–	–	·	·
Cc1nn(C)c(C)c1CN(C)C(=O)CCCC(=O)O	–	–	–	–	93.1	–
Cc1cccc(N2CCN(C(=O)c3ccc4c(c3)CCN4S(C)(=O)=O)CC2)c1C	–	·	–	–	·	·
COc1ccc(C2=NS(=O)(=O)N(C)C(C(=O)N(C)Cc3ccccc3)=C2)cc1OC	–	·	–	–	·	·
CC(NC(=O)c1c(Cl)cnn1C)C1CCCO1 (stereo not given)	–	–	–	–	–	·
CN1CCc2c(sc(NC(=O)Cc3ccccc3)c2C(N)=O)C1	–	·	–	–	·	·
CS(=O)(=O)Nc1ccc(C(=O)Nc2ccccc2-c2ccccc2)cc1	–	·	–	–	·	·
CCOC(=O)c1c2c(n(C)c1COC)C(=O)C(=O)c1ccc(Br)cc1-2	–	–	–	92.1	–	–
Cc1ccc(S(=O)(=O)NC2CC(C)(C)NC(C)(C)C2)cc1C	–	·	–	–	·	·
CCCC12CN3CC(C)(CN(C1)C3c1ccc(OC)cc1)C2=O (stereo not given)	–	–	–	–	94.2	–
CCOC(=O)c1ccccc1-c1csc(N)n1	–	–	–	–	53.1	–
CCCCn1cnc2c(c(-c3ccccc3)c(-c3ccccc3)n2Cc2ccco2)c1=N	–	–	–	–	–	·
CCC(C)n1cnc2c(=O)oc3ccccc3c21 (stereo not given)	–	–	–	–	–	87.9
CCC(=O)Nc1cc(-c2nn(C)c(=O)c3ccccc23)ccc1N1CCOCC1	–	–	–	–	–	–
Cc1ccc(S(=O)(=O)N2CCN(C(=O)CSC3CCCC3)CC2)c(C)c1	–	–	–	–	94.5	–
COc1cccc2cc(C(=O)OCC(=O)NCc3ccc4c(c3)OCO4)c(=O)oc12	–	–	–	–	–	·
SMILES	KLF5 inh	Ba/F3 V617F tox	IEC-6 tox	aSyn UTR inh	BaF3 tox	APP 5UTR inh
CCOc1ccccc1N1CCN(C(=O)c2ccc3c(c2)OCO3)CC1	–	·	–	–	·	·
Oc1c(N=NC(=S)Nc2ccccc2F)c2ccccc2n1Cc1ccccc1Cl	–	–	–	87	–	–
COCCNc1nc(N)c([N+](=O)[O-])c(NC2CCCCC2)n1	–	·	–	68	·	·
COc1ccc(C(C(=O)OC(C)CN(C)C)c2ccccc2)cc1 (stereo not given)	–	–	–	–	–	–
O=S(=O)(Cc1nnnn1-c1ccccc1)c1ccc(F)cc1	–	·	–	–	·	·
CCCCN(CC)S(=O)(=O)c1ccc(C(=O)Nc2nnc(CSC)o2)cc1	–	–	46	–	42	–
CC(C)C/C(O)=C/c1nc2cc(Cl)ccc2oc1=O	–	–	–	–	–	–
COc1ccc(C)cc1NC(=O)C(=O)NCc1ccncc1	–	–	–	–	96	–
CCOc1cc(/C=C2/NC(=O)N(Cc3ccccc3F)C2=O)ccc1O	–	95.2	–	–	72.4	–
COC(=O)Cc1c(C)c2ccc(OCc3nn[nH]n3)cc2oc1=O	–	–	–	–	–	78.0
Fc1cccc(/C=N/Nc2nncc3ccccc23)c1	–	·	–	–	·	·
N=c1ccn(Cc2ccc(Cl)cc2)cc1	–	92	–	–	68	–
c1ccc(Nc2ncnc3sccc23)cc1	–	·	–	–	·	·
Nc1nc(NC2CCCCC2)nc(NCCO)c1[N+](=O)[O-]	–	·	–	–	·	·
Cc1cccc(-c2nc3cc(NC(=O)C4CCCO4)ccc3o2)c1 (stereo not given)	–	–	–	72	–	–
Nc1ccc(Nc2ccc([N+](=O)[O-])cc2[N+](=O)[O-])cc1	–	–	–	–	–	–
CCN(CC)S(=O)(=O)c1ccc(NC(=O)CCNC(=O)c2ccccc2)cc1	–	·	–	–	·	·
COc1cc(C2C(C#N)=C(N)Oc3cc(O)ccc32)cc(OC)c1OC (stereo not given)	–	–	–	–	–	94
CC1(C)C(=O)Nc2ccccc2N1C(=O)Cn1ncc(Cl)c(Cl)c1=O	–	–	–	–	31	·
CCCCNC(=S)N=Nc1c(O)n(Cc2ccccc2)c2ccccc12	–	–	–	–	–	–
CCOc1ccc(NC(=O)CN(C)C(=O)c2cc(S(=O)(=O)N3CCCCC3)ccc2C)cc1OCC	·	·	·	–	·	·
CC(C)(C)c1ccc(C(=O)N2CCCCCC2=O)cc1	–	–	–	90.7	–	56.9
Cc1c(Cl)cccc1N=C(N)N=C(N)N	–	–	–	–	81	–
CC1Cc2cc(S(=O)(=O)N3CCC(C(=O)N(C)Cc4ccccc4)CC3)ccc2N1C(=O)C1CC1 (stereo not given)	–	·	–	–	·	·
CCN1CCN(CCCN(Cc2ccco2)C(=S)Nc2ccc(C)c(Cl)c2)CC1	–	37.2	–	–	31.8	–
SMILES	KLF5 inh	Ba/F3 V617F tox	IEC-6 tox	aSyn UTR inh	BaF3 tox	APP 5UTR inh
COc1cc(NC(=O)CCCNC(=O)c2ccc(Cl)cc2)cc(OC)c1OC	–	·	–	–	·	·
COc1cccc(CNC(=O)c2ccccc2SCC(=O)N2CCCC2)c1	·	·	·	–	·	·
Nc1c(C(=O)NC2CC2)sc2nc3c(c(-c4ccco4)c12)CC/C3=C/c1ccco1	–	–	–	·	–	51
C=CCn1c(=O)c(C(=O)NCc2ccccc2Cl)c(O)c2ccccc21	–	·	–	–	·	·
CC(C)(C)OC(=O)N1Cc2ccccc2C[C@H]1C(=O)NC1CCCC1	–	·	–	–	·	·
CCCOc1ccc(CNC(=O)Cc2cccs2)cc1	–	·	–	–	·	·
O=C(N/N=C/c1cccc(O)c1)c1ccc2c(c1)OCCO2	–	·	–	–	·	·
CC(=O)N1c2ccc(S(=O)(=O)NCC3CCC(C(=O)NCc4ccco4)CC3)cc2CC1C (stereo not given)	–	·	–	–	·	·
CC1CCC(NCCNC(=O)c2ccco2)CC1 (stereo not given)	–	·	–	–	·	·
O=S(=O)(c1ccc2c(c1)OCCO2)N1CCN(c2ncnc3sccc23)CC1	–	44	–	–	78	–
